Assay results: PubChem BioAssay (EPA / NIEHS)
Calls of active or inactive are those of the source. Rule for the calls: active = hit-call score of the fitted dose curve at least 0.9, where 1 is the maximum; inactive = score below 0.9.

Assay: ATG_AP_1_CIS: Attagene CIS-FACTORIAL HepG2 Assay for human Activator Protein 1 (AP-1) (AID 2282931)
Details: HepG2 Attagene cis-factorial AP-1 reporter mRNA; actives raise or lower the signal
Procedure: ATG_CIS is a cell-based, multiplexed-readout assay that uses HepG2, a human liver cell line, with measurements taken at 24 hours after chemical dosing in a 24-well plate.ATG_AP_1_CIS is one of 52 assay component(s) measured or calculated from the ATG_CIS assay. It is designed to make measurements of mRNA induction, a form of inducible reporter, as detected with fluorescence intensity signals by Reverse transcription polymerase chain reaction (RT-PCR) and Capillary electrophoresis technology.Data from the assay component ATG_AP_1_CIS was analyzed into 1 assay endpoint. This assay endpoint, ATG_AP_1_CIS, was analyzed with bidirectional fitting relative to DMSO as the negative control and baseline of activity. Using a type of inducible reporter, measures of mRNA for gain or loss-of-signal activity can be used to understand the reporter gene at the transcription factor-level as they relate to the gene FOS and JUN. Furthermore, this assay endpoint can be referred to as a primary readout, because this assay has produced multiple assay endpoints where this one serves a reporter gene function. To generalize the intended target to other relatable targets, this assay endpoint is annotated to the dna binding intended target family, where the subfamily is basic leucine zipper.
Human liver HepG2 cells are transiently transfected with multiple reporter transcription units (MRTUs) in 6-well plates using FuGene 6 reagent (Roche; 3 ml FuGene/1 mg DNA). The MRTU constructs are regulated by a cis-regulating element (promoter). […] A major difference between the CIS and TRANS system is that in CIS activities of endogenous TFs are measured, whereas the TRANS assay evaluates changes in activities of exogenous, chimeric NR-Gal4 proteins. […] At the end of 24 hour incubation, total RNA was isolated using TriZol reagent (Invitrogen). The isolated RNA is then reverse-transcribed using oligo(dT) primer and Mo-MLV reverse transcriptase (Invitrogen) with DNAse I (Ambion) treatment for 30 min. The one-tenth of the produced cDNA was amplified by PCR using Taq DNA polymerase (Invitrogen) and two reporter sequence-specific primers. The PCR products were fluorescently labeled by primer extension with 6-arboxyfluorescein (6-FAM) 5'-labeled reporter sequence-specific primer (2 min at 95 C, 20 s at 68 C and 10 min at 72 C) and these products were digested with 5U of HpaI (New England Biolabs) for 2h at 37 C. The fragments were purified using Qiaquick PCR columns (Qiagen), analyzed on an ABI 3130xL genetic analyzer (Applied Biosystems) with peak positions identified by using a set of X-rhodamine (ROX)-labeled MapMarker1000 molecular weight standards (BioVentures). The raw capillary electrophoresis data was processed using Attagraph software (Attagene).

Compound	outcome	AC50
CCC(C)OC(=O)c1ccc(O)cc1 (stereo not given)	inactive	
Cc1ccc(N)c([N+](=O)[O-])c1	inactive	
CCCCCCCCO[C@@H]1O[C@H](CO)[C@@H](O)[C@H](O)[C@H]1O	inactive	
CCOC(=O)CC(C(C)=O)C(C)=O	inactive	
CCCCCC/C=C\CCCCCCCC(=O)O	inactive	
C=CC(=O)OCCC(=O)O	inactive	
COCc1c(C(C)C)nc(C(C)C)c(/C=C/[C@@H](O)C[C@@H](O)CC(=O)O)c1-c1ccc(F)cc1	inactive	
Cn1c([N+](=O)[O-])cnc1COC(N)=O	inactive	
CC(C)=CCCC(C)C=O (stereo not given)	inactive	
Cc1cc(C)c(C)cc1C	inactive	
O=C1C(N(CO)C(=O)NCO)N(CO)C(=O)N1CO (stereo not given)	inactive	
CCC(=O)Oc1ccc(/C(CC)=C(\CC)c2ccc(OC(=O)CC)cc2)cc1		11.6 µM (active)
CO[Si](CCC1CCC2OC2C1)(OC)OC (stereo not given)	inactive	
C=CCOCC(O)CCl (stereo not given)	inactive	
C=C(C)C(=O)OCC(C)C	inactive	
CC1OC1C1CCC2(C)OC2C1 (stereo not given)	inactive	
CCCCCC/C=C/C=O	inactive	
O=C1C=CC(=O)O1	inactive	
CC(C)=CCC[C@H](C)CCO	inactive	
CCCC(=O)OCc1ccccc1	inactive	

Compound	outcome	AC50
CC(C)(c1cc(Br)c(OCCO)c(Br)c1)c1cc(Br)c(OCCO)c(Br)c1		36.6 µM (active)
O=P(O)(O)Oc1ccccc1	inactive	
CC(=O)Oc1ccc(C)cc1	inactive	
O=Nc1ccc(O)cc1	inactive	
O=[N+]([O-])c1ccc(CO)cc1	inactive	
CN1C(=O)N(C)C(O)C1O (stereo not given)	inactive	
C1=CCCC1	inactive	
C=C(C)[C@@H]1CCC2=CCC[C@@H](C)[C@]2(C)C1		100 µM (active)
CCc1ccc2c(c1)C(=O)c1ccccc1C2=O	inactive	
O=C1CCC(=O)N1Cl	inactive	
C=CC(=O)OCCOC1C2CCC1C1CC=CC12 (stereo not given)	inactive	
COCC(C)N (stereo not given)	inactive	
COC(=O)c1cc(Cl)ccc1[N+](=O)[O-]	inactive	
CC(=O)OCC(=O)[C@@]12N=C(C)O[C@@H]1C[C@H]1[C@@H]3CCC4=CC(=O)C=C[C@]4(C)[C@H]3[C@@H](O)C[C@@]12C	inactive	
CC1(C)O[C@@H]2C[C@H]3[C@@H]4C[C@H](F)C5=CC(=O)C=C[C@]5(C)[C@@]4(F)[C@@H](O)C[C@]3(C)[C@]2(C(=O)CO)O1	inactive	
Nc1ccc(N)c(Cl)c1		18.1 µM (active)
CCC(C)C=O (stereo not given)	inactive	
O=C1c2cccc(O)c2C(=O)c2c(O)cc(CO)cc21		32.5 µM (active)
CC(=O)Nc1nnc(S(N)(=O)=O)s1	inactive	
CC(C)(C)c1ccc(OC(=O)c2ccccc2O)cc1	inactive	
